This note sets out measurements from PubChem BioAssay AID1851 (National Center for Advancing Translational Sciences (NCATS), 2009).

“And” between values parts separate entries of the source, which are not always exact repeats. Equal values may be shown once. Screen size: about 16,000 compounds; about 4,000 (25%) were called active. Another 26% or so got no clear call; they are omitted. Calls follow the shape of the dose curve; as a rule, active = well fitted curve in the direction sought with a large enough effect; inconclusive = small, poorly fitted or top-dose-only effect, or effect the other way; inactive = no such curve, though single readings can be large or run the other way. These entries were drawn from the full list. Some structures have more than one record in an assay (separate samples or runs), and their calls can disagree.
% is scaled to controls: 0 for no effect and ±100 for the full control effect.

Sequence of Cytochrome P450 2C9 (Homo sapiens) (P11712 whole entry, looked up): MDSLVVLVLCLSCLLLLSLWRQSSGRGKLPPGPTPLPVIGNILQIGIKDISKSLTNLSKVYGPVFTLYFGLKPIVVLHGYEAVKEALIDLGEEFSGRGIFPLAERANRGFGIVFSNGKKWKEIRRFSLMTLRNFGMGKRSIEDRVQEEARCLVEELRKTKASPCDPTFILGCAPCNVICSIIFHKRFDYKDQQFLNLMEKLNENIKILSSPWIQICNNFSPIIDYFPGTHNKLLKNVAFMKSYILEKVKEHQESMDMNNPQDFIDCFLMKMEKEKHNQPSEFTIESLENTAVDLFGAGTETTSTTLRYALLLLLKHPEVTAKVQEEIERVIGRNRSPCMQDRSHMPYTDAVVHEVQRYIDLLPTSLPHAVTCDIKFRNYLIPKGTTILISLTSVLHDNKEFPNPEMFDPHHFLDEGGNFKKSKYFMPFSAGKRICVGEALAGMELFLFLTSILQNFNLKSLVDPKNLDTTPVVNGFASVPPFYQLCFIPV

The assay concerns the target Cytochrome P450 2C9 (Homo sapiens) (UniProt P11712). The assay is described as follows: Cytochrome panel assay with activity outcomes. The settings on record: recombinant CYP, pro-luciferin dealkylation, luminescence, p450-cyp2c9; series mostly up to 57.1 µM; activity, negative = inhibition: at the top concentration. As to the method:
The P450 gene superfamily is involved in the metabolism and clearance of xenobiotics. This assay used various human CYP P450 isozymes to measure the dealkylation of various pro-luciferin substrates to luciferin. The luciferin is then measured by luminescence after the addition of a luciferase detection reagent. Pro-luciferin substrate concentration in the assay was equal to its KM for its CYP P450 isozyme. Inhibitors and some substrates limit the production of luciferin, and decrease measured luminescence.
NCGC Assay Protocol Summary:
1, Reagent, 2 uL, Isozyme and Pro-Luciferin
2, Library compounds, 23 nl, 40 uM to 0.24 nM dilution series
3, Controls, 23 nl, Isozyme specific inhibitor
4, Reagent, 2 uL, NADPH regeneration solution
5, Incubation time, 60 min, Isozyme specific temperature
6, Reagent, 4ul, Detection reagent
7, Incubation time, 20 min, Isozyme specific temperature
8, Detection, 1 sec, ViewLux luminescent read
The luciferase-based P450-GloTM Screening Systems were obtained from Promega (Madison, WI) for CYP 1A2 (V9770), CYP 2C9 (V9790), CYP2 C19 (V9880), CYP 2D6 (V9890), and CYP 3A4 Luciferin-PPXE (V9910) and were adapted for 1,536-well microplates and an automated protocol. The control compounds furafylline for 1A2 (F124), sulfaphenazole for CYP 2C9 (S0758), ketoconazole for CYP 2C19 (K1003), quinidine for 2D6 (Q3625), and ketoconazole for 3A4 (K1003) were purchased from Sigma Aldrich (St. Louis, MO). Recombinant P450 enzymes were obtained from baculovirus constructs expressed in insect cells (BD/Gentest).
Medium-binding white solid Kalypsys plates used. Mixtures kept on ice. 1A2: 10 nM 1A2, 100 uM Luc-ME, 100 mM KPO4; 2C9: 10 nM 2C9, 100 uM Luc-H, 25 mM KPO4; 2C19: 5 nM 2C19, 10 uM Luc-H EGE, 50 mM KPO4; 2D6: 5 nM 2D6, 30 uM Luc-ME EGE, 100 mM KPO4; 3A4: 10 nM, 25 uM Luc-PPXE. All amounts are reflected in their final concentration, working concentration is 2x.
NADPH regeneration solution: 1.3 mM NADP+, 3.3 mM glucose-6-phosphate, 3.3 mM MgCl2, 0.4 U/mL glucose-6-phosphate dehydrogenase for all isozymes, 200 mM KPO4 for 3A4. Mixture prepared at RT but kept on ice during automated run.
RT incubation in auxilliary plate hotel for 1A2, 2D6, and 3A4; 37C for 2C9 and 2C19.
Keywords: P450, CYP1A2, CYP2C19, CYP2C9, CYP2D6, CYP3A4, Luciferase, MLSMR, MLSCN, NIH Roadmap, qHTS, NCGC
On to `c1ccc2c(c1)OC[C@@H](C1=NCCN1)O2`, for which the AC50 result is “inactive and 31.6 µM (active)”.
In the case of `Oc1ccc([C@H](O)[C@@H]2CCCCN2)cc1O`, the “activity, negative = inhibition” value was -5.3% [at 11.4 µM] (inactive).
On the same count and under the same terms, the figure for `CN1CCc2cc(O)cc3c2[C@H]1Cc1ccc(O)c(O)c1-3` is -22.6% (inactive); for `CNCCc1cnc[nH]1` it is 4.83% (inactive).
`Nc1nc(N)c(N=Nc2ccc([As](=O)(O)O)c(O)c2)c(N)n1`: the activity, negative = inhibition was -7.93% [at 11.4 µM] (inactive).
Same read-out and setting: the figure for `OC(c1ccccc1)(c1ccccc1)C1CCCN1` (centres undefined) is -17.9% (inactive); for `C[C@]12CC[C@@H]3[C@H](CCC4=CC(=O)CC[C@]43C)[C@]1(O)CC[C@@]2(O)C(=O)CO` it is -5.6% [at 11.4 µM] (inactive); for `COC(=O)c1cc2c(cn1)[nH]c1ccccc12` it is 15% (inactive).
For `CCOC(=O)N1CCC(NC(=O)CCc2nc(C3=CCN(C)CC3)no2)CC1`, the “activity, negative = inhibition” value was -27.6% (inactive).
For the molecule `Cc1cc(Cc2cc(C)c(N)cc2N)c(N)cc1N`, the activity, negative = inhibition is -2.47% [at 11.4 µM] (inactive).
With `N#C/C(=C\c1ccc(O)c(O)c1)C(=O)NCCCNC(=O)/C(C#N)=C/c1ccc(O)c(O)c1`, the “activity, negative = inhibition” value was 8.74% (inactive).
Take `CC1=C(C)[N+](=O)C2(O)CCCCC2(C)N1[O-]` (centres undefined): the activity, negative = inhibition result was “inactive”.
The same measure, in the same setting: to `N[C@H](CCl)C(=O)O` belongs -11.2% (inactive); to `Cc1o[nH]c(=O)c1C[C@@H](N)C(=O)O`, -14.3% (inactive).
In the case of `O=C1CC[C@@]2(O)[C@H]3Cc4ccc(O)c5c4[C@@]2(CCN3CC2CC2)[C@@H]1O5`, the activity, negative = inhibition result is “inactive”.
Same read-out and setting: the figure for `C[N+]1(C)CCN(c2ccccc2)CC1` is 15.2% (inactive); for `CC(C)CN1CCC2(CC1)CCN(S(C)(=O)=O)CC2` it is -12.8% (inactive); for `CC1=C(O)C(=O)[C@H]2O[C@@H]2C1=O` it is -9.89% (inactive).
Take `CCOC(=O)c1ncn2c1[C@H]1CCCN1C(=O)c1cc(OC)ccc1-2`: the “activity, negative = inhibition” value was 15.1% (inactive).
On the same count and under the same terms, the figure for `C[C@](N)(CCP(=O)(O)O)C(=O)O` is 7.57% (inactive).
Still for that read-out and setting: the figure for `O=c1[nH]c(=O)n([C@H]2C[C@H](O)[C@H](CO)O2)cc1/C=C\Br` is 2.05% (inactive).
Regarding `Cc1nc(-c2ccc(-c3ccc(C(=O)N4CCc5cc6c(cc54)C4(CCN(C)CC4)CO6)cc3)c(C)c2)no1`, the AC50 entry was “inactive and 7.94 µM (active)”.
With `CCCc1nc2ccccc2c(=O)n1-c1ccc(OC)cc1`, the half-maximal activity concentration (AC50) was 25.1 µM (active).
Take `O=C(O)c1nn(Cc2ccc(Cl)cc2Cl)c2ccccc12`: the “activity, negative = inhibition” value was -12.3% (inactive).
Still for that read-out and setting: to `NCCc1ccc(O)cc1` belongs 3.64% (inactive).
Regarding `COc1cc2c(cc1O)C[C@@H]1c3c(cc(O)c(OC)c3-2)CCN1C`, the “activity, negative = inhibition” value is -4.78% [at 11.4 µM] (inactive).
The same measure, in the same setting: to `O=C(CCN1CC2CCC(CC2)C1)c1cccs1` belongs -7.86% [at 11.4 µM] (inactive).
Take `CCCn1c(C)c(C(=O)c2cccc3ccccc23)c2ccccc21`: the “activity, negative = inhibition” value was -12.1% (inactive).
As for `COc1cc(N)c(Cl)cc1C(=O)N[C@@H]1CN2CCC1CC2`, the half-maximal activity concentration (AC50) is 12.6 µM (active).
Consider `c1ccc(N2CC[C@@]3(CCCNC3)C2)cc1`, for which the “activity, negative = inhibition” value is -22.1% (inactive).
On the same count and under the same terms, the figure for `CC[C@H]1C(=O)OC[C@H]1Cc1cncn1C` is -29.2% [at 11.4 µM] (inactive).
Regarding `NCC#Cc1ccccc1`, the concentration at half-maximal activity (AC50) was 10 µM (active).
In the case of `Cc1cc(NC(=O)CCC(=O)N2CCC3(CC2)OCCO3)no1`, the “activity, negative = inhibition” value was 14.5% (inactive).
Same read-out and setting: the figure for `CCN=C=NCCCN(C)C` is -7.95% [at 11.4 µM] (inactive).
`O=C(O)c1cc[c]([Hg][S]c2ncnc3nc[nH]c23)cc1`: the AC50 is 1.26 µM (active).
Take `CCCCn1c(O)c(C(CC)=Nc2ccc(OC)cc2OC)c(=O)[nH]c1=O`: the half-maximal activity concentration (AC50) is 14.1 µM (active).
Regarding `Cc1ccc(C(=O)C2C(=O)c3ccccc3C2=O)cc1`, the AC50 was 2.24 µM (active).
On to `Cc1nc2sccc2c(=O)n1-c1ccccc1Cl`, for which the “activity, negative = inhibition” value is -26.4% (inactive).
For `CCC(=O)O[C@@](Cc1ccccc1)(c1ccccc1)[C@@H](C)CN(C)C`, the activity, negative = inhibition was -4.85% [at 25.6 µM] (inactive).
Turning to `O=C(NC1CCCCC1)NC1CC2CCC(C1)N2Cc1nnnn1Cc1ccc2c(c1)OCO2` (centres undefined), the AC50 was 14.1 µM (active).
Consider `CCCN(CCC)[C@H]1CCc2c(F)ccc(O)c2C1`, for which the activity, negative = inhibition entry was “inactive”.
Still for that read-out and setting: the figure for `CC(C)N[C@@H](C)Cc1ccc(I)cc1` is -14.9% (inactive); for `O=C(O)CP(=O)(O)c1ccc(Cl)cc1` it is “inactive”; for `c1cc(CCN2CCCCC2)ccn1` it is 3.53% [at 11.4 µM] (inactive).
On to `O=C(c1ccco1)N1CCC[C@@]2(CCN(Cc3ccncc3)C2)C1`, for which the concentration at half-maximal activity (AC50) is 3.16 µM (active).
On to `COC(=O)N1CCN(C(=O)Cc2ccc(Cl)c(Cl)c2)[C@H](CN2CCCC2)C1`, for which the half-maximal activity concentration (AC50) result is “inactive and 12.6 µM (active)”.
Turning to `N#Cc1ccc(CN2CC[C@@]3(CCCN(C(=O)Oc4ccccc4)C3)C2)cc1`, the “activity, negative = inhibition” value is -28.9% (inactive).
As to `O=C(Nc1ccc(F)cc1F)c1cccnc1Oc1cccc(C(F)(F)F)c1`, the “activity, negative = inhibition” value is 4.09% (inactive).
With `O=C(O)CNC(=O)[C@@H](CS)Cc1ccccc1`, the “activity, negative = inhibition” value was 28.1% (inactive).

Broadly, the AC50 is the midpoint of the concentration-response curve, whichever way the signal moves.
